The results in this text go back to PubChem BioAssay AID1117319 (Southern Research Institute, 2015).

Structures are written as SMILES. “And” between values parts separate entries of the source, which are not always exact repeats. Equal values may be shown once. Screen size: about 260,000 compounds; about 1,500 (0.58%) were called active. Not shown: some 5% with an inconclusive outcome.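 The calls were made as follows: active = inhibition above a set limit at one or more doses, reproduced on every date tested; inconclusive = results disagree between test dates, or hit never tested in dose response; inactive = the rest.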 Only a sample is shown. Results with a measured potency or affinity are listed apart.

This test concerns the target Virion infectivity factor (Human immunodeficiency virus type 1 group M subtype B (isolate BH10)) + Virion infectivity factor (Human immunodeficiency virus type 1 group M subtype B (isolate BRU/LAI)) + Virion infectivity factor (Human immunodeficiency virus type 1 group M subtype B (isolate PCV12)) + Virion infectivity factor (Human immunodeficiency virus type 1 group M subtype B (isolate HXB2)) + DNA dC->dU-editing enzyme APOBEC-3G (Homo sapiens) (UniProt P69720+P69721+P69722+P69723+Q9HC16). Put plainly: HIV-1 Vif–A3G interaction blockers – biochemical, TR-FRET, GST-Vif 1-94, biotin-A3G peptide, dose response retest, primary screen (AID 1117319).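 Also: Vif residues 1-94 fused to GST binding biotinylated APOBEC3G peptide 110-148; 0% = full assay without inhibitor and 100% = GST in place of GST-Vif.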 The conditions noted are these: TR-FRET GST-Vif / biotin-A3G peptide binding; hits give high values.
As to `NC(=S)NCc1cccnc1`, the inhibition (commonly the change of the read-out against control, counted positive when it falls) was -0.39% (inactive).
The figure for `CCn1cc(S(=O)(=O)CC(=O)NC2CCCCC2)c2ccccc21` is -2.6% (inactive); for `CCOC(=O)N1CCN(S(=O)(=O)c2ccc(C)c(C(=O)NC3CCCCC3)c2)CC1` it is 5.81% (inactive).
The figure for `CCNc1ccccc(-c2ccc3ccccc3n2)c1=O` is 14.5% (inactive).
With `c1ccc2nc(-c3ccc4c(c3)OCO4)ccc2c1` the figure was 5.74% (inactive); with `COc1ccc(NC(=O)c2cc(S(=O)(=O)N3CCCCC3)ccc2N2CCCCC2)cn1`, 5.2% (inactive) and 0.78% (inactive); with `O=C(N/N=C/C=C/c1ccccc1)c1ccncc1`, -6.12% (inactive).
On to `Cn1c(=O)c2c(ncn2CC(=O)N/N=C/C=C/c2ccccc2[N+](=O)[O-])n(C)c1=O`, for which the inhibition was 10.3% (inactive).
The figure for `COc1ccccc1/C=C/C=N/NC(=O)c1ccncc1` is -1.29% (inactive).
Take `O=C(/C=C/c1ccco1)Nc1cccnc1`: the inhibition was 1% (inactive).
With `O=C(C=Cc1ccco1)c1ccco1` the figure was 3.42% (inactive); with `Cn1c(=O)c2c(ncn2CC(=O)N/N=C/C=C/c2ccccc2)n(C)c1=O`, 7.57% (inactive).
Turning to `O=C(/C=C/c1ccco1)Nc1ccccn1`, the inhibition was 1.75% (inactive).
With `O=C(c1ccco1)N(c1ccccn1)c1ccccn1` the figure was 3.18% (inactive).
With `OC(CNCCNc1ncccc1C(F)(F)F)Cn1ccc2ccccc21` (stereo not drawn) the figure was 4.3% (inactive); with `O=C(CNS(=O)(=O)c1ccc(Br)cc1)N1CCN(c2ccc(F)cc2)CC1`, -8.26% (inactive); with `O=C(O)CNC(=O)CCn1nnc2ccccc2c1=O`, -2.36% (inactive).
In the case of `CCOc1cccc2sc(NC(=O)c3ccc(Br)s3)nc12`, the inhibition was -37.3% (inactive).
With `Cc1ccc(NC(=O)CCC(=O)N/N=C/c2cccs2)cc1C` the figure was -6.77% (inactive).
With `Cc1cc(C)n2c(SCCC(C)C)nnc2n1` the figure was 10.9% (inactive).
As for `CCOC(=O)Oc1ccc2c(=O)c(Oc3cccc(C)c3)coc2c1`, the inhibition was 0.27% (inactive).
The figure for `CC(=O)N1CCSc2ccc(S(=O)(=O)NCCc3ccc(C)cc3)cc21` is 2.49% (inactive).
In the case of `Cc1ccc(SCc2c(C(=O)N/N=C/c3ccc(C)o3)nnn2-c2nonc2N)cc1`, the inhibition is -4.93% (inactive).
With `N#Cc1ccc(OCc2cccc(S(=O)(=O)N3CCOCC3)c2)cc1` the figure was 0.78% (inactive); with `c1ccc(-c2nnc(-c3ccco3)o2)cc1`, -6.32% (inactive); with `CC(/C=C/c1ccco1)=N/NC(=O)c1ccc(C)nc1`, 1.76% (inactive).
Regarding `CC(/C=C/c1ccco1)=N\NC(=O)c1cccc(Cl)c1`, the inhibition was -1.59% (inactive).
The figure for `CC(/C=N/NC(=O)c1cccnc1)=C\c1ccco1` is 28.6% (inactive); for `O=C(N/N=C/C=C/c1ccccc1)c1cccnc1` it is -6.59% (inactive); for `CCc1c(C#N)c(SCCC(=O)Nc2cccc(OC)c2)nc2c1C(=O)CC(C)(C)C2` it is -3.29% (inactive).
With `CC(C)(Cc1ccccc1)NC(=O)C(=O)c1cn(CC(=O)N2CCOCC2)c2ccccc12` the figure was 6.86% (inactive); with `O=C(/C=C/c1ccccc1F)c1cccc([N+](=O)[O-])c1`, -5.2% (inactive).
With `O=C(CN(C(=O)CNS(=O)(=O)c1ccc(F)cc1)c1ccc(F)cc1)NCc1ccco1` the figure was -4.81% (inactive); with `Cc1ccc(/C=N/N2CCN(Cc3ccccc3)CC2)cc1`, -2.27% (inactive).
Regarding `Cc1ccc(NCc2nnc(SCC(=O)Nc3ncc(C)s3)n2CC2CCCO2)c(C)c1` (stereo not drawn), the inhibition is -1.98% (inactive).
With `CC(=O)Nc1ccc(NC(=O)CSc2nnc(CNc3ccc(F)cc3)n2CC2CCCO2)cc1` (stereo not drawn) the figure was -7.5% (inactive); with `COC(=O)Cn1ncc2c3ccccc3n(C)c2c1=O`, 4.81% (inactive).
The figure for `COc1ccc(OC)c(S(=O)(=O)N(C(C)=O)c2ccc3oc(=O)sc3c2)c1` is 13.9% (inactive).
With `CC(=O)N(c1ccc2oc(=O)sc2c1)S(=O)(=O)c1ccccc1` the figure was 7.75% (inactive) and 2.73% (inactive).
In the case of `CCC(C)NC(=O)C1CCC(CNS(=O)(=O)c2ccc3c(c2)CC(C)N3C(C)=O)CC1` (stereo not drawn), the inhibition is 4.98% (inactive).
With `CCCOC(=O)c1c(NC(=O)CCC(=O)O)sc2c1CCCCC2` the figure was 8.05% (inactive); with `Cc1ccc(OCCNC(=O)c2ccccc2N)cc1`, 8.93% (inactive).
With `CC(=O)C1=C(c2ccccc2)NC(=O)NC1c1ccccc1OCC(=O)Nc1ccccc1` (stereo not drawn) the figure was -2.45% (inactive).
With `S=C(NCCc1ccccc1)Nc1ncccn1` the figure was 4.03% (inactive); with `O=C1CCC/C(=N\NC(=O)c2ccc(CSc3cccc4cccnc34)cc2)C1`, 5.86% (inactive).
As to `O=C(N/N=C/c1ccc[nH]1)c1ccc(COc2cccc3cccnc23)cc1`, the inhibition was 9.25% (inactive).
With `CC(Nc1nc(-c2ccccc2O)nc2ccccc12)c1ccccc1` (stereo not drawn) the figure was 4.08% (inactive).
With `CCOc1ccc(-c2cc(N3C(=O)Nc4ccccc4N3O)on2)cc1` the figure was 19.2% (inactive); with `COc1c(O)c(O)c2oc(-c3ccccc3)cc(=O)c2c1OC`, -3.24% (inactive).
With `O=c1cc(-c2ccc(O)cc2)oc2ccc(O)cc12` the figure was 28.2% (inactive).
Take `O=C(O)c1ccccc1C(=O)NC1CCCc2ccccc21` (stereo not drawn): the inhibition is -5.37% (inactive).
The figure for `Cc1cc(C)c(NC(=O)CN(C)CC(=O)N(C)CC(=O)Nc2c(Cl)cccc2Cl)c(C)c1` is -11.3% (inactive); for `COc1ccc(CCNC(=O)COC(=O)/C=C/c2cccs2)cc1` it is 8.83% (inactive).
Take `Cc1nn(-c2ccccn2)c2c1-c1nc(N)ncc1CC2`: the inhibition is 5.31% (inactive).
As to `C=C(C)C1Cc2c(C)nn(-c3ccccn3)c2C1` (stereo not drawn), the inhibition was -1.81% (inactive).
For the compound `Nc1nc(SCC(=O)c2c(N)n(Cc3ccccc3)c(=O)[nH]c2=O)n[nH]1`, the inhibition was -2.67% (inactive).
The figure for `CCCC(=O)NC(Nc1c(C)n(C)n(-c2ccccc2)c1=O)C(Cl)(Cl)Cl` (stereo not drawn) is -6.76% (inactive); for `COc1ccc(CNS(=O)(=O)c2c(C)[nH]c(C)c2C(=O)N2CCCCC2)cc1` it is -4.48% (inactive); for `CCOC(=O)Cc1cc(=O)n2[nH]c(-c3ccccc3)cc2n1` it is 3.98% (inactive).
With `CCOC(=O)Cc1cc(=O)n2[nH]c(C(C)(C)C)cc2n1` the figure was 2.01% (inactive); with `O=C(O)c1cccc(N=NN2CCOCC2)c1`, 0.39% (inactive); with `O=C1CCCC(O)=C1N=Nc1ccc2ncsc2c1`, 1.8% (inactive).
The figure for `O=C1CCCC(O)=C1N=Nc1ccc(Cl)c(Cl)c1` is -7.94% (inactive); for `CC1(C)CC(=O)C(N=Nc2ccc(S(=O)(=O)N3CCOCC3)cc2)=C(O)C1` it is 4.95% (inactive).
Regarding `Cc1nc2ccc(N=NC3=C(O)CCCC3=O)cc2s1`, the inhibition was 19.7% (inactive).
The figure for `O=Cc1cc(N=Nc2cccc(C(=O)O)c2)ccc1O` is 8.26% (inactive).
With `CC(=O)N1CCc2cc(N=NC3=C(O)CCCC3=O)ccc21` the figure was 11.2% (inactive); with `O=C1CCCC(O)=C1N=Nc1cccc(S(=O)(=O)N2CCOCC2)c1`, -9.52% (inactive).
